# Article PMC4336329 (PLoS ONE, 2015)
# About 2,200 (0.71%) of roughly 310,000 compounds showed an effect of 50% or more. The effect is printed as a negative number. The list comes from a sample in which strong results are over-represented; it also holds similar structures and randomly drawn compounds.
# Molecular target: human ether-à-go-go-related gene (hERG) potassium channel (human, UniProt Q12809)
# Assay: primary screen, population patch clamp on CHO cells stably expressing hERG; higher = less effect of the substance
# Description: Briefly, Chinese hamster ovary (CHO) cells stably expressing the hERG channel were dislodged from tissue culture flasks and dispensed into PPC plates. […] During the recording, background leak currents were estimated by a 100 ms step to -80 mV from an initial holding potential of -70 mV and subtracted from the subsequent current measurement. The campaign was conducted in two phases using slight differences in recording protocol. In the first phase, the initial voltage pulse used a 100 ms step to -30 mV from a holding potential of -70 mV, a 2 s conditioning step to +25 mV, and a 2 s test step to -30 mV. During the second phase of the screen, the potential during the conditioning step was raised to +45 mV. In both phases of the campaign, a secondary voltage pulse was applied using the same parameters as the second phase initial pulse. The initial and secondary pulses were applied in the absence of compound, and upon application of 1 μM and 10 μM test concentrations. Small molecule effects on hERG current density were quantified by […].
# Chain of human ether-à-go-go-related gene (hERG) potassium channel (Q12809 whole entry, looked up): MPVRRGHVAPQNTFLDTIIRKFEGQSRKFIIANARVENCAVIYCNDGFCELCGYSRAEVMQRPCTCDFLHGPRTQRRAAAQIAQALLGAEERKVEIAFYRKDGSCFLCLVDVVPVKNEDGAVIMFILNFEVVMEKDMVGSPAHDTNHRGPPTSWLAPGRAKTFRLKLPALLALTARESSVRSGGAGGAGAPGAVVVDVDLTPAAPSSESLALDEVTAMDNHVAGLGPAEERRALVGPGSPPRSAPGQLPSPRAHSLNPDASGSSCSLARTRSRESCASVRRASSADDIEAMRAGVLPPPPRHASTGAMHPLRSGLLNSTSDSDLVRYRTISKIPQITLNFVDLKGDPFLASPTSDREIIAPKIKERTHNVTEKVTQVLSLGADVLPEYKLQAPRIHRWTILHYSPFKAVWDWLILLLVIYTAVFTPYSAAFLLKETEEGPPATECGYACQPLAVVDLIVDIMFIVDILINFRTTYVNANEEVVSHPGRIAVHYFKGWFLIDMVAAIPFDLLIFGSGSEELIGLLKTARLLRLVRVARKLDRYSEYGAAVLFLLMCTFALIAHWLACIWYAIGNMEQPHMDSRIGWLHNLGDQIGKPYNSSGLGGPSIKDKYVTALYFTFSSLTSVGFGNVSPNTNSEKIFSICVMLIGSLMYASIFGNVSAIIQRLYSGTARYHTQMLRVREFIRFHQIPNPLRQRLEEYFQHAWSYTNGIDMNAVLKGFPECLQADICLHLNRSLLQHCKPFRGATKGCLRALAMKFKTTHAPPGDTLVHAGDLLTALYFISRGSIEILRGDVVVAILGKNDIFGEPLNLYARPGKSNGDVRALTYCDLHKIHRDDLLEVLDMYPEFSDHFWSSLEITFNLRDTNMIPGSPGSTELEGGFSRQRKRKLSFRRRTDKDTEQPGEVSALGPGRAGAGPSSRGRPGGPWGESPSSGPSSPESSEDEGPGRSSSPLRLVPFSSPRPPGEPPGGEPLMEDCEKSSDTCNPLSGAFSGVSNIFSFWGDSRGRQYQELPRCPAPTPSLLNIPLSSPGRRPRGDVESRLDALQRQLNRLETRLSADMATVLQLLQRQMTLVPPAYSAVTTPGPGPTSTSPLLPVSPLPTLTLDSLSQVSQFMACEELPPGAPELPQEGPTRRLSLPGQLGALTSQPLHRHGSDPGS
row,Structure (SMILES),"hERG current change (%, negative = inhibition) at 1uM [%]"
1,CC(C)(C)c1ccc(C(=O)O/N=C(\N)c2ccccn2)cc1,13.9
2,O=C(CN1CCN(C(=O)c2cccc(F)c2)CC1)Nc1ccccc1F,-36.4
3,Cc1c(NC(=O)c2cc(-n3cnnc3)ccc2Cl)cccc1-c1nc2ccccc2s1,-9.7
4,O=C1C=C(Nc2ccc(Cl)cc2)CC(c2ccco2)C1 (centres unmarked),4.78
5,N#Cc1c2c(c(Nc3ccc(O)cc3)n3c1nc1ccccc13)CCC2,11.7
6,Cc1cccc(C(=O)O/N=C(\N)CS(=O)(=O)c2ccccc2)c1,5.74
7,COc1ccc(CNC(=S)Nc2ccc(-c3ccccc3)cc2)cc1,6.99
8,CC(=O)c1ccccc1NS(C)(=O)=O,9.61
9,Cc1ccc(NS(=O)(=O)c2ccc(C(=O)N3CCN(c4ncccn4)CC3)cc2)cc1,1.36
10,O=c1c([N+](=O)[O-])c(N2CCCC2)c2ccccc2n1-c1ccccc1,4.99
11,CS(=O)(=O)N(CC(=O)Nc1cccc(F)c1)Cc1ccccc1,20.1
12,COC(=O)c1[nH]c2ccc(C)cc2c1NC(=O)NC1CCCCC1,9.66
13,COCC1CCCN(C(=O)c2ccc3oc(C(C)C)nc3c2)C1 (centres unmarked),9.33
14,CC(C)(C)OC(=O)N1CCC(c2cc(-c3cccs3)n[nH]2)CC1,4.89
15,CCNC(=O)c1ccc(NC(=O)CC2SC(N3CCCCC3)=NC2=O)cc1 (centres unmarked),-1.11
16,Cc1cccc(N(C(=O)c2nsc(Cl)c2Cl)C(C(=O)NC2CCCC2)c2ccc(O)cc2)c1C (centres unmarked),10.1
17,NC(=O)c1cc(S(=O)(=O)N2CCN(c3ccc([N+](=O)[O-])cc3)CC2)cs1,-59.3
18,COc1ccccc1N1CCN(CC(=O)Nc2ccc3c(c2)OCCO3)CC1,-0.304
19,COc1ccc(Cl)c(N2CCN(CCCNC(=O)Nc3ccc(C)cc3)CC2)c1,-24.5
20,O=C(CCC(=O)OCc1cccc([N+](=O)[O-])c1)Nc1ccccc1Cl,2.86
21,Cc1ccc(NC(=O)CSc2sc3c(O)cc(=O)[nH]c3c2C#N)c(F)c1,-4.66
22,COc1cc2c(c(OC)c1OC)-c1c(cc(OC)c(OC)c1OC)C[C@](C)(O)[C@@H](C)C2,-58.4

row,Structure (SMILES),"hERG current change (%, negative = inhibition) at 1uM [%]"
1,N#Cc1ccc(CN2CCN(CC(=O)Nc3ccccc3C(=O)NC3CC3)CC2)cc1,-87.4
2,c1ccc(NC2=NCCCCS2)cc1,-9.85
3,O=C(/C=C/c1ccc(F)cc1)NCCNC(=O)/C=C/c1ccc(F)cc1,16.8
4,COc1ccc(C(=O)C2CCCN(Cc3cccn3-c3nccs3)C2)cc1OC (centres unmarked),-90.2
5,CCn1cc(C(=O)N2CCC3(CC2)OCCO3)c(=O)c2cc(S(=O)(=O)N3CCCC3)ccc21,15.9
6,CCN(CC(=O)N1CCOCC1)S(=O)(=O)c1ccccc1,12.4
7,COc1ccccc1C(=O)Nc1ccon1,-0.0061
8,O=C(Nc1ncn[nH]1)c1ccc([N+](=O)[O-])cc1[N+](=O)[O-],18.3
9,CN(C)CCCN(C(=O)COc1ccc(Cl)cc1)c1nc2c(F)cccc2s1.Cl,-16.9
10,Cc1ccc(NC(=S)N(CCC(C)C)C(C)c2ccncc2)c(Cl)c1 (centres unmarked),10.9
11,COc1ccc(CN2C3CCCC2CC(NC(=O)c2cccc(F)c2)C3)cc1 (centres unmarked),-85.9
12,Cn1c(=O)c2c(nc(SCCN3CCCCC3)n2Cc2ccccc2)n(C)c1=O,-66
13,CN1CCCN(Cc2nc(-c3cccc(C(F)(F)F)c3)no2)CC1,-15.4
14,CCc1c(C)nc2ncnn2c1NCc1cccs1,6.69
15,CC1=C(C(=O)Nc2cccc(C(=O)NCc3ccc(F)cc3)c2)SCCO1,15.3
16,O=C(O)c1cccc(Nc2ccc([N+](=O)[O-])c3nonc23)c1,2.1
17,COc1cccc(CCN2CCC(CNS(=O)(=O)c3cc(-c4cc(C)no4)ccc3C)CC2)c1,-20.1
18,CCN1CCN(CCNC(=O)Nc2ccc([N+](=O)[O-])cc2)CC1,13.2
19,CCOc1ccc(CN2CCC(n3nccc3NC(=O)CCCc3ccccc3)CC2)cc1,-88.8
20,CCCOc1ccc(C2=CSC3=NCCN23)cc1Cl,-23.5
21,Cc1ccc(OCC(O)CN2CCN(Cc3ccc4c(c3)OCO4)CC2)cc1C.Cl (centres unmarked),5.88
22,C/C=C\C(=O)Nc1cccc(C2=NOC3(C2)C[C@@H](C(N)=O)N(C(=O)c2ccccc2)C3)c1 (some centres unmarked),11.6
